The record followed here is ChEMBL document CHEMBL3988442, “University of Dundee, Small-Polar-MMV Screening Library” (2021).

For this assay, the system named is Leishmania donovani. Kind of assay: Leishmania intramacrophage assay. Format: functional, organism-based. Also on record: scale not given: in the data most compounds retested in dose-response had high values.

Out of some 69,000 compounds screened, about 1,000 (1.4%) showed an effect of 50% or more. Shown is part of a subset that was picked to be rich in strong results.

`COCCN1CCN(CC(=O)NC2(C#N)CCCC2)CC1`: the “Percent Effect” value (30.3 µM, […]) amounted to 21.7%.

With `Cn1cc(-c2cnc(N3CCOCC3)nc2)cc1C(=O)NCCC#N.O=C(O)C(F)(F)F`, for the setting “30.3 µM, […]”, the “Percent Effect” value was 12.83%.

Consider `CN(CC(=O)NC(C)(C)C)Cc1cccc2c1OCCO2`, for which the “Percent Effect” value (30.3 µM, […]) is given as 16.54%.

On to `CC1CCN(c2ccc(NC(=O)CCn3cccn3)cc2)CC1`, for which, for the setting “30.3 µM, […]”, the “Percent Effect” value is listed as 16.17%.

In the case of `Cc1cc(C(=O)N2C[C@@H]3[C@@H](C2)OCC(=O)N3CC2CC2)no1`, the “Percent Effect” value (30 µM, 30.03 µM) is given as 18.33%.

Turning to `Cc1nn(C)cc1-c1cncn1CCN(C)C1CCCC1.Cl`, the “Percent Effect” value (30.3 µM, […]) is 52.65%.

For `CCCn1nc(C)c(-c2cncn2CCN(C)C2CCCC2)c1C.Cl`, the “Percent Effect” value (30.3 µM, […]) amounted to 42.92%.

Turning to `CCn1nc(C)c(-c2cncn2CCN(C)C2CCCC2)c1C.Cl`, the “Percent Effect” value (30.3 µM, […]) was determined as 32.48%.

Regarding `CC(C)C1CN(c2nccc(N)n2)CCC(=O)N1Cc1ccc(F)cc1` (centres undefined), the “Percent Effect” value (30.3 µM, […]) is reported as -20.97%.

With `COc1cccc2c1OCC(CNC(=O)Cn1ccnc1C)C2` (centres undefined), the “Percent Effect” value (30.3 µM, […]) is recorded as 4.9%.

Turning to `OC(CNCCn1cccn1)COc1ccc(Br)cc1` (centres undefined), the “Percent Effect” value (30.3 µM, […]) was 25.57%.

With `OC(CNCCn1cccn1)COc1ccc(F)cc1` (centres undefined), the “Percent Effect” value (30.3 µM, […]) is recorded as 20.47%.

For the compound `OC(CNCCn1cccn1)COc1ccc2ccccc2c1` (centres undefined), the “Percent Effect” value (30.3 µM, […]) is listed as 56.8%.

Take `Cc1nnc2n1CCN(C(=O)C(OC1CCCC1)c1ccccc1)C2` (centres undefined): the “Percent Effect” value (30.3 µM, […]) was found to be 5.78%.

As for `O=C(Nc1ccc(S(=O)(=O)Nc2c(F)cccc2F)cc1)N1CCCC1`, for the setting “30.3 µM, […]”, the “Percent Effect” value stood at 12.59%.

In the case of `CC(=O)NCC(=O)N1CCOC2(CCCN(c3cccnc3)C2)C1.O=C(O)C(F)(F)F` (centres undefined), under “30 µM, 30.03 µM”, the “Percent Effect” value is 4.273%.

Turning to `Cc1nc2ccc(-n3ncnc3[C@@H]3CCCN3S(C)(=O)=O)cc2s1`, the “Percent Effect” value (30.3 µM, […]) is 99.47%.

As for `CS(=O)(=O)N1CCC[C@H]1c1ncnn1-c1ccc2c(c1)OCO2`, the “Percent Effect” value (30.3 µM, […]) was -61.62%.

Take `CC(=O)N1CCCCC1c1ncnn1-c1ccc2nc(C)sc2c1` (centres undefined): the “Percent Effect” value (30.3 µM, […]) was found to be 29.12%.

`COc1ccc(OCCc2nnc(NC(C)=O)s2)cc1`: the “Percent Effect” value (30.3 µM, […]) was -16.84%.

Turning to `O=C(NC1CCS(=O)(=O)C1)c1ccc(SCc2cscn2)cc1` (centres undefined), the “Percent Effect” value (30.3 µM, […]) was determined as 10.79%.

Regarding `CCNC(=O)[C@@H]1CCCN1C1(C(=O)NC)CCCCC1.Cl`, the “Percent Effect” value (30.3 µM, […]) is -2.22%.

On to `O=C(c1ccc[nH]1)N1CCCC(c2cc(C(F)(F)F)[nH]n2)C1` (centres undefined), for which the “Percent Effect” value (30 µM, 30.03 µM) came to 44.22%.

As for `O=C(c1cc(Cl)c[nH]1)N1CCCC(c2cc(C(F)(F)F)[nH]n2)C1` (centres undefined), for the setting “30 µM”, the “Percent Effect” value stood at 52.35%.

Regarding `O=C(c1cc[nH]n1)N1CCCC(c2cc(C(F)(F)F)[nH]n2)C1` (centres undefined), the “Percent Effect” value (30 µM) is reported as -11.08%.

As for `N#Cc1c(CN2CCCCC2Cn2cncn2)cn2ccccc12` (centres undefined), under “30.3 µM, […]”, the “Percent Effect” value is on record as -0.3662%.

`Cc1nn(CCC#N)c(C)c1CCC(=O)N(C)Cc1ccc(F)cc1F`: the “Percent Effect” value (30.3 µM, […]) was determined as 2.715%.

Consider `CC(C)COc1cccc(-c2nc3c([nH]2)CCNC3)c1`, for which, for the setting “30.3 µM, […]”, the “Percent Effect” value worked out at 95.75%.

As to `CCS(=O)(=O)N1CCOC2(CCCN(c3ccc(C)nn3)C2)C1.O=C(O)C(F)(F)F` (centres undefined), the “Percent Effect” value (30 µM, 30.03 µM) is listed as 11.03%.
